Bioassay records as filed in PubChem.
Shiga inhibitor: A qHTS for Small Molecule Inhibitors of Shiga Toxin. Vero cells, Shiga toxin protein synthesis inhibition reporter. inhibition, % at 38.7 µM. 290,000 compounds, 9.2% hits; in the data active = inhibition mostly above about 28%, no sharp cut-off; inactive = mostly below about 43%; also: 0% is about no effect
CHX counter: Cycloheximide Counterscreen for Small Molecule Inhibitors of Shiga Toxin | cell reporter, cycloheximide protein synthesis inhibition counterscreen | max response, % | 300,000 compounds, 12% hits | AID 2314, 2010; in the data active = max response mostly above about 13%, no sharp cut-off; inactive = mostly below about 14%; also: read at 38.3 µM for the half of the compounds with a filed dose; 0% is about no effect
Pf growth 48h: Primary qHTS for delayed death inhibitors of the malarial parasite plastid, 48 hour incubation. P. falciparum luciferase growth in erythrocytes, 48 h. Potency, µM (doses to about 28.7 µM), inactives show at the highest dose activity change, negative = inhibition, most hits filed as inhibitors. 310,000 compounds, 5.9% hits. AID 504832, 2011; also: potency is read from the fitted curve at half-maximal effect; % is scaled to controls: 0 for no effect and ±100 for the full control effect
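Parasite viability was followed by luminescence of a genomically integrated firefly luciferase. Cultures held 0.1% parasitemia at 2% hematocrit (final), incubated under 5% CO2 at 37 C.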
Pf growth 96h: Primary qHTS for delayed death inhibitors of the malarial parasite plastid, 96 hour incubation. 320,000 compounds, 6.9% hits. P. falciparum luciferase reporter growth, 96 h. AID 504834, 2011. Potency, µM (titrated, usually from 28.7 µM), inactives show top-dose activity change, negative = inhibition, usual class: inhibitors; also: potency is read from the fitted curve at half-maximal effect; % is scaled to controls: 0 for no effect and ±100 for the full control effect
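Delayed-death screen, second-generation endpoint: infected erythrocytes, 2% hematocrit, 0.05% parasitemia final; 96 hours at 37 C, 5% CO2; luciferase detection reagent; luminescence decrease equals reduced growth.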
* = called active by the depositor; ? = inconclusive; . = no result given; + = active, no number. In the library only some 21% were active in any assay of this set; here they are far more common. Unless noted, calls follow the shape of the dose curve; as a rule, active = well fitted inhibition curve with a large enough effect; inconclusive = small, poorly fitted or top-dose-only effect, or another doubt; inactive = no such curve, though single readings can be large or run the other way.

SMILES | Shiga inhibitor | CHX counter | Pf growth 48h | Pf growth 96h
CC(=O)c1ccc(OCc2cc(C(=O)NC3CCCCC3)no2)cc1 | 76* | 31* | 41% | 0%
O=C(Nc1ccc(NC(=O)c2cc3ccccc3o2)cc1)c1ccco1 | 42 | 1 | 0% | 0%
CC(=O)Nc1ccc(/C=C(\C#N)C(=O)NC2CCCCC2C)cc1 (stereo unspecified) | -10 | 6 | ? | -11%
Cc1ccc(NS(=O)(=O)c2ccc(C(=O)NCCCN3CCCC3=O)cc2)cc1 | . | . | -1% | ?
CCC/C(=N\NC(=O)c1ccc(CSc2nncn2C)cc1)c1ccccc1 | 13 | 9 | -9% | -6%
Cc1[nH]nc(SCC(=O)N2CCCCC2)c1[N+](=O)[O-] | 86 | 23* | 87% | 4%
CCCCNC(=O)CSc1nc2cc(OC)c(OC)cc2c(=O)n1Cc1ccc(OC)cc1 | -17 | -2 | ? | -22%
O=C(CNCc1ccc(F)cc1)Nc1ccccc1[N+](=O)[O-] | 7 | 5 | 31% | 32%
O=C(CS(=O)CC(=O)N(c1ccccc1)C(C(=O)NC1CCCCC1)c1ccco1)Nc1ccc(F)cc1 (stereo unspecified) | 9 | -5 | ? | 7.4µM*
CC(=O)Oc1ccc(N2C(=O)C3C4C=CC(CO)(O4)C3C2=O)cc1 (stereo unspecified) | 14 | 16 | . | 17%
CCC1=C(OC(=O)N(CC)CC)N2C(=O)OC(=NCc3ccccc3)[C@]2(C)[C@H]2C1=CC[C@H]1C(=O)N(c3ccccc3)C(=O)[C@H]12 | 1 | -4 | 7.4µM* | 8.3µM*
O=C(/C=C/c1ccccc1F)c1ccoc1 | 123* | 26* | 10% | 37%
COC(=O)[C@@H]1CCCN1C(=O)CCc1nnc(CCc2c[nH]c3ccccc23)o1 | 48* | 47* | ? | 6%
CCS(=O)(=O)N1CCC(NC(=O)C(Cc2ccc(OC)c(OC)c2)NC(C)=O)CC1 (stereo unspecified) | . | 7 | 64% | 4%
Nc1nonc1-n1nnc(C(=O)N/N=C/c2ccc3c(c2)OCO3)c1-c1ccccc1 | 53 | -2 | ? | ?
C#Cc1cccc(NC(=O)c2ccc(Cl)cc2Cl)c1 | 70* | 20* | 143% | 315%
O=C(OCc1nnc(-c2ccccc2)o1)C1CCN(C(=O)c2ccc(Cl)cc2)CC1 | . | . | 2% | 37%
CCOC(=O)C1CCCN(C(=O)c2cn(C)c3ccc(S(=O)(=O)N(C)C)cc3c2=O)C1 (stereo unspecified) | -3 | -4 | . | 0.93µM*
O=C(CCN1C(=O)C2C3C=CC(C3)C2C1=O)Nc1ccc2ncccc2c1 (stereo unspecified) | 64* | 45* | 37% | 59%
CC1CCN(CC(=O)Nc2ccc(Cl)cc2[N+](=O)[O-])CC1 | 16 | 18* | 6% | -7%
O=C(NC1(C(F)(F)F)NC(=O)N(Cc2cccnc2)C1=O)c1ccccc1 (stereo unspecified) | -9 | 1 | 7% | 13%
O=C(CC1CC2CCC1C2)N1CCN(S(=O)(=O)c2ccccc2[N+](=O)[O-])CC1 (stereo unspecified) | . | . | ? | 10µM*
Cc1ccc(NC(=O)CN2C(=O)CC(C)S(=O)(=O)c3ccccc32)cc1 (stereo unspecified) | -7 | 1 | -1% | -12%
Cc1c(Br)c(C(=O)N2CCc3ccccc32)nn1C | 62* | 91* | 123% | 125%
[O-]/[N+](=C/c1cccnc1)c1ccc(Br)cc1 | 94* | 37* | 143% | .
SMILES | Shiga inhibitor | CHX counter | Pf growth 48h | Pf growth 96h
COc1cccc2c(=O)c3ccoc3n(C)c12 | 9 | 5 | 71% | 98%
Cn1c(-c2ccc(F)cc2)cnc1NCc1cc2c(cc1[N+](=O)[O-])OCO2 | 28 | 33* | 12µM* | 40%
CCC(CC)C(=O)Nc1cc(C)cc(C)c1 | -16 | -2 | 5% | .
CC(=O)N[C@@H](C)c1nc2ccccc2n1CCCN1CCN(c2nc(-c3ccc(C)cc3)cs2)CC1 | 17 | 1 | ? | ?
O=C1C=C(O)CC(c2ccc(Cl)cc2)C1 (stereo unspecified) | -6 | -1 | -28% | 0%
Cc1ccc(/C=N/N2CCN(Cc3ccccc3)CC2)o1 | 2 | 8 | 16% | .
CC(C)(C)n1nnnc1C(c1ccc(Cl)cc1)N(Cc1cccnc1)Cc1ccco1 (stereo unspecified) | 15 | -4 | ? | 24%
CCOC(=O)C1CCCN(Cc2cn(C)nc2-c2ccc3c(c2)OCCO3)C1 (stereo unspecified) | -7 | 8 | -5% | ?
